ATXN viability: Viability Counterscreen for Primary qHTS for Inhibitors of ATXN expression. S2 cells (HEK-293 line with an ATXN2-luciferase reporter) viability, CellTiter-Fluor protease fluorescence, 24 h. Potency, µM (titrated, usually from 56.7 µM), actives largely listed as cytotoxic. 0.49% of 400,000 active; also: nearly all actives have a fitted effect of over 40% in size
IL-1B inflam inh: qHTS for Inhibitors of Inflammasome Signaling: IL-1-beta AlphaLISA Primary Screen; THP-1 LPS/ATP IL-1B secretion, AlphaLISA, 16 h; active compounds read low; activity change, % at 57.5 µM; 4.7% of 360,000 active; AID 743279, 2014; in the data active = activity change below about -50%; inconclusive = mostly about -30% to -49%
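Secreted IL-1B measured by AlphaLISA bead assay after 16 h compound exposure of THP-1 cells; compounds (final up to 57.5 uM) added 1 h before LPS (250 ng/mL) and ATP (1.25 mM) stimulation; lower signal means less secretion.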
DRD3 agonist: qHTS of D3 Dopamine Receptor Agonist: qHTS | D(3) dopamine receptor (Homo sapiens), P35462 | D3R DiscoveRx beta-arrestin cells, luminescence, 90 min | max activation, % | 0.58% of 410,000 active | AID 652048, 2013; in the data active = max activation above about 30%
Target sequence (P35462 whole entry, looked up): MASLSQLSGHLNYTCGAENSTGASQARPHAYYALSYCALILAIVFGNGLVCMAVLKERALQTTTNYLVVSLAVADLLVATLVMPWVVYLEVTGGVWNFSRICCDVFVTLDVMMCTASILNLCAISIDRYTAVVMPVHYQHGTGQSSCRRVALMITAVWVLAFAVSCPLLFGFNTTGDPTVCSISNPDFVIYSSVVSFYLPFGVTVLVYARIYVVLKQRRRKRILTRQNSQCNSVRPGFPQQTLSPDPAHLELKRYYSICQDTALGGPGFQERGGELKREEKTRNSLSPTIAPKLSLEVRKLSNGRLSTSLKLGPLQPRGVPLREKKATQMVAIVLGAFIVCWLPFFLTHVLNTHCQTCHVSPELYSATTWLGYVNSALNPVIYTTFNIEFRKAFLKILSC
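Agonist-mode cell screen: cells plated at 1500/well and incubated overnight at 37 °C, then exposed to library compounds for 90 min at 37 °C. Detection reagent was added for 30–60 min at room temperature, and luminescence was read.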
Integrin act MD: qHTS for Activators of Integrin-Mediated Alleviation for Muscular Dystrophy; alpha7betagal myoblasts, beta-gal FDG fluorescence, 48 h; Potency, µM (titrated, usually from 38.3 µM), hits mostly activators; 0.064% of 350,000 active; also: nearly all actives have a fitted effect of over 60% in size
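alpha7betagal+/- myoblasts (passage 13, 250/well) treated 48 h at 37C with compounds at 1:260 dilution of DMSO stock. Lysed, then beta-galactosidase activity read as FDG fluorescence (ex 480/em 540) after 30 min, with pre-read for autofluorescence.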
ATXN2 expr inh: Primary qHTS for Inhibitors of ATXN expression. HEK-293 ATXN2-luciferase reporter, luminescence, 24 h. Potency, µM (highest dose often 57 µM), usual class: inhibitors. 0.72% of 360,000 active. AID 1745845, 2022; also: nearly all actives have a fitted effect of over 55% in size
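ATXN2-luciferase reporter cells (luciferase flanked by upstream and downstream ATXN2 gene portions) were treated 24 h at 37 °C with compounds at up to 57 uM. SteadyGlo luminescence gave expression; GF-AFC fluorescence gave viability.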
DRD3 antagonist: qHTS of D3 Dopamine Receptor Antagonist: qHTS; D(3) dopamine receptor (Homo sapiens), P35462; D3R cells, DiscoveRx beta-arrestin luminescence, antagonist mode; active compounds read low; max response, negative = inhibition, %; 2.5% of 360,000 active; AID 652054, 2013; in the data active = max response below about -50%; inconclusive = no clear call, values can overlap the other calls
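Cells plated overnight at 1500 cells/well, then exposed to library compounds with dopamine controls for 90 minutes at 37 degrees C. DiscoveRx reagent added for 30–60 minutes at room temperature; luminescence read, quantitative HTS format.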
Numbers stand for hits; 0 = inactive; ? = inconclusive; - = no result given; ! = not confirmed by another sample; [ ] = another dose, or the depositor's remark. A selection: hits, their analogues and other compounds. The true share with any hit is near 7%. Unless noted, calls follow the shape of the dose curve; as a rule, active = well fitted curve in the direction sought with a large enough effect; inconclusive = small, poorly fitted or top-dose-only effect, or another doubt; inactive = no such curve, though single readings can be large; an effect the other way counts as inactive or inconclusive.

SMILES	ATXN viability	IL-1B inflam inh	DRD3 agonist	Integrin act MD	ATXN2 expr inh	DRD3 antagonist
CSc1ccc(S(=O)(=O)NCC(=O)OCC(=O)NCc2cccs2)cc1[N+](=O)[O-]	0	-66.5	0	0	0	0
COc1ccc(Oc2ccc(/C=C/C(=O)c3ccc(O)cc3)cc2[N+](=O)[O-])cc1	-	-100	0	0	22µM	?
Cn1nccc1NC(=O)CSCC(=O)O	0	-	0	0	0	0
COc1ccccc1CNc1nc(NCc2ccccc2)nc2ccsc12	?	-100	0	-	?	0
S=C(NC1CCCCC1)N1CCN(C/C=C/c2ccccc2)CC1	0	-51	0	0	0	0
CCN(CC(O)COCc1ccc(Cl)cc1)C1CCCCC1 (centres undefined)	0	0	0	0	0	0
N#Cc1c(NC(=O)CSc2ncn[nH]2)sc2c1CCCC2	?	0	0	0	?	0
CC(C)c1onc(C(=O)N2CCCCC2C)c1[N+](=O)[O-] (centres undefined)	0	0	0	0	0	0
COc1cccc(/C=N/NC(=O)c2c(C)nc3ccc(Br)cn23)c1O	0	0	0	0	0.631µM	0
CC(=O)c1ccc(NC(=O)Cn2c(=O)nc(-c3ccccc3)c3cc(Cl)ccc32)cc1	-	-	0	-	-	-
Cc1cc(C(=O)C(=O)NC(C)C)c(C)n1-c1ccc([N+](=O)[O-])cc1	0	0	0	0	0	0
O=C(COc1cccc(NC(=O)c2cccc([N+](=O)[O-])c2)c1)c1ccc(Br)cc1	?	-72	0	0	?	0
CC(c1ccccc1)C(CC(=O)O)C(=O)NC1CCCCC1 (centres undefined)	0	0	0	0	0	0
Cc1cccc(NC(=O)CNC(=O)COC(=O)c2ccco2)c1C	0	0	0	0	0	0
CCOC(=O)c1ccc(NC(=S)N(CCN2CCCCCC2)Cc2ccco2)cc1	0	0	0	0	0	?
Cc1ccc(C(=O)COC(=O)c2ccncc2)cc1[N+](=O)[O-]	0	0	0	0	0	-92
CCOc1ccc(NC(=O)CN2CCc3cc4c(cc3C2)OCCCO4)cc1OCC	0	0	0	0	0	0
Cc1cc(=O)c2c(O)c3c(O)cc(=O)c4c3c3c(cc(O)c1c23)C(C)(C)C=4O	0	-	0	-	27µM!	-
COC(=O)C(NC(C)=O)(Nc1nc2ccc(S(C)(=O)=O)cc2s1)C(F)(F)F (centres undefined)	0	0	0	0	0	0
COC(=O)C(NS(=O)(=O)c1ccc(NC(C)=O)cc1)C(C)C (centres undefined)	0	0	0	0	0	-74
NNC(=O)c1ccccc1OCc1ccccc1	0	0	0	0	-	0
CCN(CC)CCSc1nc2ccccc2c(=S)n1-c1ccccc1	0	-56	0	0	0[11.3 µM]	?
O=C(CS(=O)(=O)Cc1ccccc1)NCCc1ccc(F)cc1	0	0	0	?	0	0
CC(=O)Nc1ccc(OCC(O)Cn2c3ccccc3c3ccccc32)c(C)c1 (centres undefined)	?	-60	31	0	?	0
CCCN(CCC)C(=O)CC(c1ccccc1)c1cc(C)ccc1O (centres undefined)	0	-57.3	0	0	0	0
SMILES	ATXN viability	IL-1B inflam inh	DRD3 agonist	Integrin act MD	ATXN2 expr inh	DRD3 antagonist
COc1cccc(CNC(=O)COC(=O)CNC(=O)c2ccc(-c3ccccc3)cc2)c1	?	0	0	0	-	0
COc1ccc(C(=O)N2CCc3cc(OC)c(OC)cc3C2c2ccc(OC)c(OC)c2)cc1 (centres undefined)	0	-51.3	0	0	0	0
CC1CCCCN1c1ncnc2ccccc12 (centres undefined)	0	0	0	0	0	0
Cc1c(Cl)cccc1NC(=O)CNC(=O)c1ccco1	0	0	0	0	-	0
COC(=O)COc1cccc2c(=O)n(CC(=O)Nc3ccc4c(c3)OCCO4)ccc12	0	-50	0	0	0	0
COc1ccc(/C=N\NC(=O)c2ccccc2)cc1COc1ccc(F)cc1	0	0	0	0	0	0

Source: PubChem BioAssay
